The full data set covers some 7,900 targets. This sample favours those with a hit. About 0.6% of all pairs of compound and target were hits.
Legend:
Experiment in all cases: log2 fold change, soluble protein after heating vs DMSO (PISA); higher = thermal stabilisation; K562 cells, 10 uM, 30 min; active = over 0.2 and 3.5 SD of the protein, either way, in both replicates (recomputed)
IRAK-1-4 Inhibitor I = compound: C1COCCN1CCN2C3=CC=CC=C3N=C2NC(=O)C4=CC(=CC=C4)[N+](=O)[O-] [IRAK-1-4 Inhibitor I]
Summary of the method: (§1)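 Aliquots of K562 cells (2×10^6 cells/mL) treated with 10 μM compound for 30 min were heated for 3 min over 48°C-58°C. After pooling and extraction in PBS with 0.5% NP-40 at 4°C, soluble protein from a 21,000xg, 90 min spin was quantified by TMTpro 16plex LC-MS/MS with channel sums equalised. Thermal stability is expressed against control samples, from duplicates, as a log2 fold change.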

ibrutinib = compound: C=CC(=O)N1CCC[C@@H](n2nc(-c3ccc(Oc4ccccc4)cc3)c3c(N)ncnc32)C1 [ibrutinib]
Summary of the method: as §1

[1] = compound: CC(=O)c1cnc2ccc(-c3cc(Cl)c(O)c(Cl)c3)nc2c1N[C@H]1CC[C@H](CN(C)C)CC1
Summary of the method: as §1

ralimetinib = compound: CC(C)(C)Cn1c(N)nc2ccc(-c3[nH]c(C(C)(C)C)nc3-c3ccc(F)cc3)nc21 [ralimetinib]
Summary of the method: as §1

[2] = compound: CC(C)(O)CC(=O)NCCn1ccc2ncnc(Nc3ccc(Oc4cccc(C(F)(F)F)c4)c(Cl)c3)c21
Summary of the method: as §1

[3] = compound: CC(C)C1=C2N=C(C=C(N2N=C1)NCC3=CC=CC=C3)NCCCCCCN
Summary of the method: as §1

[4] = compound: CC(C)C[C@@H](C=O)NC(=O)[C@H](CC(C)C)NC(=O)[C@H](CC(C)C)NC(=O)OCc1ccccc1
Summary of the method: as §1

pinometostat = compound: CC(C)N(C[C@H]1O[C@@H](n2cnc3c(N)ncnc32)[C@H](O)[C@@H]1O)[C@H]1C[C@@H](CCc2nc3cc(C(C)(C)C)ccc3[nH]2)C1 [pinometostat]
Summary of the method: as §1

[5] = compound: CC1=C(C(CC(=O)N1)C2=CC=C(C=C2)C(F)(F)F)C(=O)NC3=C(C=C4C(=C3)C=NN4)F
Summary of the method: as §1

[6] = compound: CC1=C(C2=C(C=C1)C(=O)C3=CC=CC=C3N2CCCN)C
Summary of the method: as §1

Measured: log2 fold change

LPGAT1 (UniProt Q92604)
Chain of UniProt Q92604 (Q92604 whole entry, looked up): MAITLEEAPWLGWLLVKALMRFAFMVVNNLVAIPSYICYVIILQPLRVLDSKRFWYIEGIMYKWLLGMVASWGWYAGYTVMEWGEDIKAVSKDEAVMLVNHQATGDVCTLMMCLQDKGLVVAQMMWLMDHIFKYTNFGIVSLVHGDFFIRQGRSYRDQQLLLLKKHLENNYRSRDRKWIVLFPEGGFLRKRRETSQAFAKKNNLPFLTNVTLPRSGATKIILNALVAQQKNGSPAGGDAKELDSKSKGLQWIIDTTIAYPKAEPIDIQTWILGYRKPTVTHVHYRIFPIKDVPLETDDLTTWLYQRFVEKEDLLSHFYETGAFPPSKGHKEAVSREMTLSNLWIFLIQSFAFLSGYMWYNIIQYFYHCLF
inactive: IRAK-1-4 Inhibitor I -0.115 | ibrutinib -0.05 | [1] 0.064 | ralimetinib 0.041 | [2] -0.066 | [3] -0.277 | [4] -0.057 | pinometostat 0.013 | [5] 0.037 | [6] 0.069

KNTC1 (UniProt P50748)
inactive: IRAK-1-4 Inhibitor I -0.084 | ibrutinib -0.028 | [1] 0.058 | ralimetinib -0.007 | [2] 0.012 | [3] -0.157 | [4] 0.039 | pinometostat 0.095 | [5] -0.02 | [6] -0.008

MARK3 (UniProt P27448)
active: [1] -2.03
inactive: IRAK-1-4 Inhibitor I -0.071 | ibrutinib -0.026 | ralimetinib 0.014 | [2] -0.035 | [3] -0.171 | [4] 0.084 | pinometostat 0.156 | [5] 0.136 | [6] 0.026

IWS1 (UniProt Q96ST2)
inactive: IRAK-1-4 Inhibitor I -0.026 | ibrutinib -0.027 | ralimetinib -0.04 | [2] -0.09 | [3] 0.166 | [4] -0.04 | pinometostat 0.014 | [5] -0.044
active: [1] 0.492 | [6] -0.301

IPO13 (UniProt O94829)
Chain of UniProt O94829 (O94829 whole entry, looked up): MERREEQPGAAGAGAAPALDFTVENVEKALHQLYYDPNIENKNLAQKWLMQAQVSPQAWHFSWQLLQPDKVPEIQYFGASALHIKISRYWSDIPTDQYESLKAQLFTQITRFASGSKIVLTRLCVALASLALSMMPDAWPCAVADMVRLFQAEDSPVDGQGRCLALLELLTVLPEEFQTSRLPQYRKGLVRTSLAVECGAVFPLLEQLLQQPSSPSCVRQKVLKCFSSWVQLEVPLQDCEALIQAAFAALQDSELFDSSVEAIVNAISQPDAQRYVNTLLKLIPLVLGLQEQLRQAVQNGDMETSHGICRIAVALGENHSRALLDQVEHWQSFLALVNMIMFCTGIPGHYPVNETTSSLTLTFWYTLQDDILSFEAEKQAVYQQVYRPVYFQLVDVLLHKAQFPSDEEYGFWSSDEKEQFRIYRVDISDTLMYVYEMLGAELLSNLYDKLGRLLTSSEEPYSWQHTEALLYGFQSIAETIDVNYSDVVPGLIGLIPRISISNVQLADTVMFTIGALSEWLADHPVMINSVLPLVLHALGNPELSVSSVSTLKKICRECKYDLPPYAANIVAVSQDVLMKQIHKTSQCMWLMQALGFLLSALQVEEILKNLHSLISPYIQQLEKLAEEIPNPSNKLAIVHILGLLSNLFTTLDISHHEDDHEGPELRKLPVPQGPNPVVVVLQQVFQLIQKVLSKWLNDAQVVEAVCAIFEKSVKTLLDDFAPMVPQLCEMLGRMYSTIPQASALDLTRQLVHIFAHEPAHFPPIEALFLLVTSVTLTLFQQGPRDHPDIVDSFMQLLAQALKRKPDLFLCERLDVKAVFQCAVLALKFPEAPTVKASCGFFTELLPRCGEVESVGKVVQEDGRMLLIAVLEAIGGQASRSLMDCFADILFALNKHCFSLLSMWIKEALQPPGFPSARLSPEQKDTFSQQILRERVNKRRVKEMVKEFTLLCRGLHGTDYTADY
active: [3] -0.281
inactive: IRAK-1-4 Inhibitor I -0.005 | ibrutinib -0.1 | [1] 0.066 | ralimetinib 0.103 | [2] -0.226 | [4] 0.002 | pinometostat 0.015 | [5] -0.026 | [6] -0.04

MAP2K7 isoform 4 (UniProt O14733)
inactive: IRAK-1-4 Inhibitor I 0.013 | [1] 0.175 | ralimetinib -0.043 | [2] -0.013 | [3] -0.025 | [4] 0.051 | pinometostat 0.022 | [5] 0.033 | [6] 0.032
active: ibrutinib -0.301

METTL18 (UniProt O95568)
inactive: IRAK-1-4 Inhibitor I 0.01 | ibrutinib 0.019 | [1] 0.013 | ralimetinib -0.036 | [2] 0.016 | [3] -0.009 | [4] -0.003 | pinometostat 0.023 | [5] 0.065 | [6] 0.072

KDM3B (UniProt Q7LBC6)
inactive: IRAK-1-4 Inhibitor I -0.01 | ibrutinib -0.04 | [1] -0.023 | ralimetinib -0.018 | [2] -0.089 | [3] -0.047 | [4] 0.014 | pinometostat -0.011 | [5] -0.018 | [6] -0.007

MAPK12 (UniProt P53778)
Chain of UniProt P53778 (P53778 whole entry, looked up): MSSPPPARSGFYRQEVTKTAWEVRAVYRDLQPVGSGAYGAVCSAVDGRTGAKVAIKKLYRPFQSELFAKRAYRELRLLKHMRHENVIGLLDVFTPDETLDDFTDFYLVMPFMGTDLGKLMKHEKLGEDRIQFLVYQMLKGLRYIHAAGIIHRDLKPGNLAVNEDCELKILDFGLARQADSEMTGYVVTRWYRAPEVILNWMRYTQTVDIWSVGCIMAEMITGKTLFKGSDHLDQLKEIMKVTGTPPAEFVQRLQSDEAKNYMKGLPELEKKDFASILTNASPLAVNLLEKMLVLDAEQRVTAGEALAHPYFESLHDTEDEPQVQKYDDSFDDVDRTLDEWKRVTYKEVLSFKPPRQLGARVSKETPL
inactive: IRAK-1-4 Inhibitor I 0.074 | ibrutinib 0.066 | [1] 0.201 | ralimetinib -0.046 | [2] 0.001 | [3] 0.388 | [4] -0.005 | pinometostat -0.004 | [5] 0.207 | [6] -0.025

LRRFIP1 (UniProt Q32MZ4)
inactive: IRAK-1-4 Inhibitor I 0.014 | ibrutinib 0.019 | [1] 0.027 | ralimetinib -0.003 | [2] 0.063 | [3] 0.084 | [4] 0.011 | pinometostat 0 | [5] 0 | [6] -0.043

KEAP1 (UniProt Q14145)
active: [3] -0.233
inactive: IRAK-1-4 Inhibitor I 0.008 | ibrutinib -0.085 | [1] 0.022 | ralimetinib 0.074 | [2] -0.07 | [4] 0.023 | pinometostat 0.109 | [5] -0.017 | [6] 0.028

LARP1 (UniProt Q6PKG0)
inactive: IRAK-1-4 Inhibitor I -0.131 | ibrutinib 0.009 | [1] -0.059 | ralimetinib 0.031 | [2] 0 | [3] -0.088 | [4] 0.036 | pinometostat 0.109 | [5] 0.021
active: [6] -0.303

ILKAP (UniProt Q9H0C8)
Chain of UniProt Q9H0C8 (Q9H0C8 whole entry, looked up): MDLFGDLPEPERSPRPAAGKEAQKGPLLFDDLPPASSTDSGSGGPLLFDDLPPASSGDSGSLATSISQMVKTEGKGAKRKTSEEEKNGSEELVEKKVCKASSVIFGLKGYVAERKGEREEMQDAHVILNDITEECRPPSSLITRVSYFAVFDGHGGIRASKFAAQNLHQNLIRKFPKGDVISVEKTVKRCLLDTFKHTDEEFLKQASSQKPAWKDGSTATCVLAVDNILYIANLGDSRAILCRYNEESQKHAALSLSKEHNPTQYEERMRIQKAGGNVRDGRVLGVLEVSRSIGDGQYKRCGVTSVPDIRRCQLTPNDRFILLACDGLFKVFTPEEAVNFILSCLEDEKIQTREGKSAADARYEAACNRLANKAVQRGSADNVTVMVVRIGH
inactive: IRAK-1-4 Inhibitor I -0.07 | ibrutinib -0.016 | [1] -0.055 | ralimetinib -0.024 | [2] -0.133 | [3] -0.078 | [4] -0.053 | pinometostat -0.004 | [5] 0.017 | [6] 0.032

MAST4 (UniProt O15021)
active: ralimetinib -0.479
inactive: IRAK-1-4 Inhibitor I -0.025 | ibrutinib -0.138 | [1] -0.089 | [2] -0.091 | [3] -0.085 | [4] 0.002 | pinometostat -0.057 | [5] -0.027 | [6] 0.268

MED16 (UniProt Q9Y2X0)
Chain of UniProt Q9Y2X0 (Q9Y2X0 whole entry, looked up): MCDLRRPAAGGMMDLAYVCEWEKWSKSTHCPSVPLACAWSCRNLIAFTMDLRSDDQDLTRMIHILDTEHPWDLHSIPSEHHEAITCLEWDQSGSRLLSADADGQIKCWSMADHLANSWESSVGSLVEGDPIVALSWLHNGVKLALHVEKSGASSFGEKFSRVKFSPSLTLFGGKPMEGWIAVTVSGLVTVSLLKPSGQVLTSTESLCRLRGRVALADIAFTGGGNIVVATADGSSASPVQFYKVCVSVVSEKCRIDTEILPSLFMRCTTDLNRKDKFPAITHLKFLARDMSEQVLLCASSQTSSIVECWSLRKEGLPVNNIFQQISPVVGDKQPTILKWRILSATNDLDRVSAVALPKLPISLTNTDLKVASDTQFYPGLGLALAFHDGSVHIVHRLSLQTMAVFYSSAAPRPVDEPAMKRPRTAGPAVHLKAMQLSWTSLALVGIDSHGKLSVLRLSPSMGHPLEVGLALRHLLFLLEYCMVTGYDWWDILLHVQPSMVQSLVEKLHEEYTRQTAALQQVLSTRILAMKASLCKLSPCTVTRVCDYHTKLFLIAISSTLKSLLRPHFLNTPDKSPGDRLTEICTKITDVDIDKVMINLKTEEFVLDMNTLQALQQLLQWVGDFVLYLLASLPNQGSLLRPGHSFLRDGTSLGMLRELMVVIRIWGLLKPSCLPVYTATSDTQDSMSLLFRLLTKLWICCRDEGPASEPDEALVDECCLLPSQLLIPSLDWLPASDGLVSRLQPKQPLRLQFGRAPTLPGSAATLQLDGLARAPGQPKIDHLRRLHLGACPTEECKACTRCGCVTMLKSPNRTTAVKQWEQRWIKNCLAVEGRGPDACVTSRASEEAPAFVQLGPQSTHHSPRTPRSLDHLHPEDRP
active: [1] -0.358
inactive: IRAK-1-4 Inhibitor I 0 | ibrutinib 0.003 | ralimetinib 0.033 | [2] -0.029 | [3] -0.008 | [4] 0.064 | pinometostat 0.112 | [5] -0.019 | [6] 0.17

MCCC2 (UniProt Q9HCC0)
inactive: IRAK-1-4 Inhibitor I 0.046 | ibrutinib 0.019 | [1] 0.047 | ralimetinib -0.015 | [2] 0.027 | [3] 0.024 | [4] -0.04 | pinometostat -0.05 | [5] 0 | [6] 0.003

IMMP1L (UniProt Q96LU5)
Chain of UniProt Q96LU5 (Q96LU5 whole entry, looked up): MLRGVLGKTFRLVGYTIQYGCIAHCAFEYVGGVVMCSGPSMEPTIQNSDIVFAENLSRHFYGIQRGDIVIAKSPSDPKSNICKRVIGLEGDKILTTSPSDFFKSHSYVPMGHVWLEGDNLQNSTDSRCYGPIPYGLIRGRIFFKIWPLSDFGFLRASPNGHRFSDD
inactive: IRAK-1-4 Inhibitor I 0.006 | ibrutinib 0.043 | [1] 0.002 | ralimetinib 0.031 | [2] 0.03 | [3] 0.026 | [4] 0.112 | pinometostat -0.033 | [5] 0.06 | [6] 0.199

JMJD6 isoform 3 (UniProt Q6NYC1)
inactive: IRAK-1-4 Inhibitor I -0.02 | ibrutinib -0.011 | [1] -0.049 | ralimetinib -0.065 | [2] 0.019 | [3] -0.041 | [4] 0.004 | pinometostat -0.016 | [5] 0.013 | [6] 0.102

IPO11 isoform 2 (UniProt Q9UI26)
inactive: IRAK-1-4 Inhibitor I 0.011 | ibrutinib -0.014 | [1] 0.039 | ralimetinib -0.016 | [2] -0.095 | [3] 0.018 | [4] -0.039 | pinometostat -0.035 | [5] 0.002 | [6] -0.018

ILK (UniProt Q13418)
inactive: IRAK-1-4 Inhibitor I 0.029 | ibrutinib 0.004 | [1] -0.029 | ralimetinib 0.027 | [2] -0.081 | [3] -0.094 | [4] 0.128 | pinometostat 0.083 | [5] -0.005 | [6] 0.01

MIER1 isoform 12 (UniProt Q8N108)
inactive: IRAK-1-4 Inhibitor I 0.055 | ibrutinib -0.012 | [1] -0.035 | ralimetinib 0.033 | [2] -0.021 | [3] -0.062 | [4] 0.03 | pinometostat -0.013 | [5] 0.027 | [6] -0.122

LIMD1 (UniProt Q9UGP4)
inactive: IRAK-1-4 Inhibitor I 0.03 | ibrutinib 0.033 | [1] -0.008 | ralimetinib 0.035 | [2] -0.035 | [3] 0.044 | [4] -0.072 | pinometostat 0.016 | [5] 0.003 | [6] -0.032

LRBA (UniProt P50851)
inactive: IRAK-1-4 Inhibitor I 0.015 | ibrutinib -0.02 | [1] -0.006 | ralimetinib -0.023 | [2] -0.059 | [3] -0.091 | [4] 0.005 | pinometostat 0.008 | [5] -0.005 | [6] -0.004

KPNA6 (UniProt O60684)
inactive: IRAK-1-4 Inhibitor I -0.046 | ibrutinib -0.032 | [1] -0.04 | ralimetinib 0.077 | [2] -0.047 | [3] -0.239 | [4] 0.087 | pinometostat 0.087 | [5] 0.04 | [6] -0.15

KIF13A (UniProt Q9H1H9)
Chain of UniProt Q9H1H9 (Q9H1H9 whole entry, looked up): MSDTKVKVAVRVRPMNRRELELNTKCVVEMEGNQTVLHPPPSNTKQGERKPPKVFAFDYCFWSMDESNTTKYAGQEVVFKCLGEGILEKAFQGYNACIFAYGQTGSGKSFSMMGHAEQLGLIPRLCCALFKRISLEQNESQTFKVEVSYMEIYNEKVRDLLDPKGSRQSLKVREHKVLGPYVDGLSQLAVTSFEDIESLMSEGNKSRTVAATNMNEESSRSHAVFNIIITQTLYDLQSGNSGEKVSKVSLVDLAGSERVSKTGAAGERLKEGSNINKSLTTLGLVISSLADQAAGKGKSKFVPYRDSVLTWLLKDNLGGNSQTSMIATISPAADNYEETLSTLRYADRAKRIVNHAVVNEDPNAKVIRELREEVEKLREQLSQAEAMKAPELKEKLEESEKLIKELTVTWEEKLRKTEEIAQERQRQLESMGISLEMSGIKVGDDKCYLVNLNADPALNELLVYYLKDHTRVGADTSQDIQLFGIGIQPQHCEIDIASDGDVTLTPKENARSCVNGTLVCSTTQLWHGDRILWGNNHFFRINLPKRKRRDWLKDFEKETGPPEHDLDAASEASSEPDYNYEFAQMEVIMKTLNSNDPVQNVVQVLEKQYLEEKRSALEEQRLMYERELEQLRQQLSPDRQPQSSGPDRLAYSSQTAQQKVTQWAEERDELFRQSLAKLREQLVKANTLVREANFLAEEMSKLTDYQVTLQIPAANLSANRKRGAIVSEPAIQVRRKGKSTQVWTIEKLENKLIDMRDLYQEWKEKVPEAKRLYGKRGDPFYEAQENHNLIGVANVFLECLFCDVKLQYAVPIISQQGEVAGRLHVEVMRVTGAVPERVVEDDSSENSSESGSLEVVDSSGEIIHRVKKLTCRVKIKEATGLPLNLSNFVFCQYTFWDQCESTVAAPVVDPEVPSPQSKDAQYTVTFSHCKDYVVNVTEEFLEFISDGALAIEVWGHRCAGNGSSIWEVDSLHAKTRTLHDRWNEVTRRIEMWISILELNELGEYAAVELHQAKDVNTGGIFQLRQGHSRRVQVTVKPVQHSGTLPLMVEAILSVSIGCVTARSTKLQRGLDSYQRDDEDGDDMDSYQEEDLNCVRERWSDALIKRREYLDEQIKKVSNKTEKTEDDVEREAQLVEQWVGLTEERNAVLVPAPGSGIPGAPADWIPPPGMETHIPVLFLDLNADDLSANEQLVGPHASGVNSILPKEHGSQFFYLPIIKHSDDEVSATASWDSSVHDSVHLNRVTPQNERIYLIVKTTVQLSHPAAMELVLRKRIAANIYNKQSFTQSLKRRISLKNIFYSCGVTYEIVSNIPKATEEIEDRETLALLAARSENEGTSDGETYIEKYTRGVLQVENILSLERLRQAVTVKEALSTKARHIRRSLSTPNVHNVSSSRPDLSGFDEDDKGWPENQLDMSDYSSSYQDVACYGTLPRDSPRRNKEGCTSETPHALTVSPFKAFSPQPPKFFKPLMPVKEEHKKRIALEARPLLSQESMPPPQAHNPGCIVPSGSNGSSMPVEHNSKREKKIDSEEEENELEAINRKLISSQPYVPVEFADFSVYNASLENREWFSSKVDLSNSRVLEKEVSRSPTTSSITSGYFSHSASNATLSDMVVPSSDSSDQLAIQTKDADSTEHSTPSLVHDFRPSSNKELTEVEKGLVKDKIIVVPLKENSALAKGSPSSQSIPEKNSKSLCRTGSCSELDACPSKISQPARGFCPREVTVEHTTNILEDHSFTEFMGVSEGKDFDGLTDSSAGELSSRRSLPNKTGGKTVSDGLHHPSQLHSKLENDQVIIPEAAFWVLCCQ
inactive: IRAK-1-4 Inhibitor I 0.045 | ibrutinib 0.042 | [1] 0.047 | ralimetinib -0.015 | [2] 0.025 | [3] -0.069 | [4] 0.035 | pinometostat -0.008 | [5] -0.01 | [6] -0.044

MAP4 (UniProt P27816)
inactive: IRAK-1-4 Inhibitor I 0.003 | ibrutinib 0 | [1] 0.012 | ralimetinib 0.025 | [2] 0.012 | [3] 0.076 | [4] 0.019 | pinometostat 0.001 | [5] 0.006 | [6] 0.08

IRF2BPL (UniProt Q9H1B7)
inactive: IRAK-1-4 Inhibitor I 0.031 | ibrutinib 0.038 | [1] 0.008 | ralimetinib 0.013 | [2] -0.18 | [3] 0.076 | [4] 0.063 | pinometostat -0.206 | [5] 0.044 | [6] 0.093

MAP4K5 (UniProt Q9Y4K4)
active: [1] -0.289
inactive: IRAK-1-4 Inhibitor I -0.02 | ibrutinib 0.067 | ralimetinib -0.045 | [2] -0.057 | [3] -0.034 | [4] 0.034 | pinometostat -0.014 | [5] -0.046 | [6] -0.02

LSR (UniProt Q86X29)
inactive: IRAK-1-4 Inhibitor I 0.053 | ibrutinib 0.006 | [1] -0.139 | ralimetinib -0.009 | [2] 0.058 | [3] 0.093 | [4] 0.086 | pinometostat -0.046 | [5] -0.035 | [6] -0.008

KIF21A isoform 4 (UniProt Q7Z4S6)
inactive: IRAK-1-4 Inhibitor I -0.025 | ibrutinib -0.053 | [1] -0.054 | ralimetinib 0.035 | [2] -0.062 | [3] -0.009 | [4] 0.084 | pinometostat 0.144 | [5] 0.01 | [6] 0.096

— the supplement of paper PMC10849652
